Here are results for four compounds from PubChem BioAssay (NCATS).

Results filed as inconclusive are left out. Active and inactive are the calls of the source. Unless noted, calls come from the whole dose curve.

The nature of assay [1]: qHTS assay for small molecule agonists of retinoid X receptor alpha signaling (AID 588544).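 For activation: 0% = DMSO basal wells and 100% = reference agonist.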 The note with it: HEK293T RXRa-UAS-bla, beta-lactamase reporter, 18 h; 530 nm emission. (In general: Quantitative high-throughput screening tests each substance at several concentrations.)
Assay [2] concerns the target Retinoic acid receptor RXR-alpha (Homo sapiens) (UniProt P19793). The description is as above. Particulars: HEK293T RXRa-UAS-bla, beta-lactamase reporter, 18 h; series mostly up to 76.7 µM.
In assay [3] the target is Thyroid hormone receptor beta (Homo sapiens) (UniProt P10828). Description: qHTS assay for small molecule agonists of thyroid hormone receptor beta signaling (AID 588545). The note with it: TR-UAS-bla GripTite HEK 293, beta-lactamase ratio, agonist mode, 18 h, percent of T3 response, DMSO as zero; series mostly up to 76.7 µM. An outline of the steps: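 Agonist activity was read as beta-lactamase CCF4 fluorescence (405 ex, 460/530 em), scaled between DMSO (0%) and 10 nM T3 (100%), then Hill-fitted for EC50 and efficacy. HEK 293 TR-UAS-bla cells in 2% charcoal/dextran FBS medium were exposed 18 h at 37 C.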
Thyroid hormone receptor beta (Homo sapiens), sequence (P10828 whole entry, looked up): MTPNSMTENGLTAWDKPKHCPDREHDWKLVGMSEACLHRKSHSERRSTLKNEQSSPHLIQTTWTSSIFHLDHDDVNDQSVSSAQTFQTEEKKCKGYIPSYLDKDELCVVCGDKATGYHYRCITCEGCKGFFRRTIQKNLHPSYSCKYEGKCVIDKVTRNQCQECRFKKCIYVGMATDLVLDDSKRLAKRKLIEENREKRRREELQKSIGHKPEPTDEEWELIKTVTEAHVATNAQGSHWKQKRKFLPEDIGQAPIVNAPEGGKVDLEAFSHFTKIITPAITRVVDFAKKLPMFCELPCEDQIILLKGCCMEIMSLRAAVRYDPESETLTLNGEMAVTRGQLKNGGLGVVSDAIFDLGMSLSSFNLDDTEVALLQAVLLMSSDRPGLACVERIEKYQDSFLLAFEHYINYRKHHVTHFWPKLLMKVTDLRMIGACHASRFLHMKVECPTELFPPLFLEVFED

A short description of assay [4]: qHTS assay for small molecule antagonists of retinoid X receptor alpha signaling (AID 588546; active = well fitted inhibition curve with a large enough effect in the signal ratio, with a control signal flat, not every such curve was filed as active; the % refers to the signal ratio;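 note: cells stimulated with 9-cis-retinoic acid as agonist; % is set by controls: 0 for no effect and ±100 for the full control effect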). The note with it: HEK293T RXRa-UAS-bla, beta-lactamase ratio, antagonist mode; measured here: W530 green channel, cytotoxicity proxy. An outline of the steps: (§1)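 Beta-lactamase reporter inhibition, read as CCF4 fluorescence ratio (ex 405, em 460/530 nm) after 2 h at RT. HEK293T UAS-bla cells, 2500/well, were stimulated with 9-cis-RA at 500 or 100 nM final alongside test compound for 18 h at 37 C.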

The target in assay [5] is Retinoic acid receptor RXR-alpha (Homo sapiens) (UniProt P19793). Described as above. Particulars: HEK293T RXRa-UAS-bla, beta-lactamase ratio, antagonist mode. An outline of the steps: as §1
Retinoic acid receptor RXR-alpha (Homo sapiens), sequence (P19793 whole entry, looked up): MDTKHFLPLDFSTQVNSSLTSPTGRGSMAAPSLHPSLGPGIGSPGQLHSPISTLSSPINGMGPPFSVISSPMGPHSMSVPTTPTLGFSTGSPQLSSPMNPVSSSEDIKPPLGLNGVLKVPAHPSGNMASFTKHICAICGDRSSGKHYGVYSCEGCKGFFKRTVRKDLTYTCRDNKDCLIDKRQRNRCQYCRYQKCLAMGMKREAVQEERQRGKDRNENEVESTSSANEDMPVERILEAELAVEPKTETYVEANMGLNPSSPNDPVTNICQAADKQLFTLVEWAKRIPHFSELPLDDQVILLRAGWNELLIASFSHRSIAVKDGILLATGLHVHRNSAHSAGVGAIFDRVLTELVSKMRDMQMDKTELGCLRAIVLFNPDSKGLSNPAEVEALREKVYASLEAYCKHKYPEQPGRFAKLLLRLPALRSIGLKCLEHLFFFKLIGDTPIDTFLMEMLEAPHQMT
Assay [6] addresses Thyroid hormone receptor beta (Homo sapiens) (UniProt P10828). Description: qHTS assay for small molecule antagonists of thyroid hormone receptor beta signaling (AID 588547; active = well fitted inhibition curve with a large enough effect in the signal ratio, with a control signal flat, not every such curve was filed as active; the % refers to the signal ratio;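 note: cells stimulated with 0.4 nM T3 agonist during compound exposure; % is set by controls: 0 for no effect and ±100 for the full control effect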). Particulars: TR-UAS-bla HEK293, beta-lactamase ratio, antagonist mode, 18 h. The procedure, abridged: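 TR-UAS-bla GripTite HEK293 cells in 2% charcoal/dextran FBS medium; compounds 0.59 nM to 92 uM with T3 at 0.4nM final, 18 h at 37 C. Beta-lactamase read by CCF4 fluorescence (460/530 nm); Hill fits gave IC50 and efficacy.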

Assay [7] is described as follows: qHTS assay for small molecule disruptors of the mitochondrial membrane potential - 1 hr assay (AID 651754). Note: % is set by controls: 0 for no effect and ±100 for the full control effect; nearly all actives have a fitted effect of over 35% in size. The note with it: series mostly up to 92.2 µM. An outline of the steps:
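In this qHTS format, a 1 hr compound treatment of HepG2 cells precedes Mito-MPS staining, and membrane potential is judged from aggregate (red) against monomer (green) fluorescence intensity.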

A short description of assay [8]: qHTS assay for small molecule disruptors of the mitochondrial membrane potential - 5 hr assay (AID 651755). Note: % is set by controls: 0 for no effect and ±100 for the full control effect; nearly all actives have a fitted effect of over 40% in size. Particulars: JC-1-type ratio dye; series mostly up to 92.2 µM. The procedure, abridged:
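Read-out: ratiometric Mito-MPS fluorescence, green monomer (ex 490/em 535) vs red mitochondrial aggregate (ex 540/em 590). HepG2 cells treated 5 hr at 37C before 30 min dye loading.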

For assay [9], the target named is Tumor necrosis factor (Homo sapiens) (UniProt P01375). Description: qHTS assay to identify small molecules that stimulate Tumor Necrosis Factor-alpha (TNF-alpha) secretion (AID 651757; active = well fitted curve in the direction sought with a large enough effect in the signal ratio; the % refers to the signal ratio; note: 0% is about no effect). The note with it: Human cells, HTRF 665/615 ratio; series mostly up to 92.2 µM. The procedure, abridged:
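Using 3000 THP-1 cells per well, compounds and controls were applied for 17 hrs at 37 C. Detection followed with two labeled anti-TNF-alpha antibodies (cryptate donor, XL665 acceptor) for 3 hr at room temperature, measured by TR-FRET.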

Assay [10] is described as follows: qHTS assay for environmental chemicals that activate the Aryl hydrocarbon Receptor (AhR) signaling pathway (AID 651777; active = well fitted curve in the direction sought with a large enough effect; an effect the other way counts as inactive or inconclusive; note: % of control where 0% means no effect; nearly all actives have a fitted effect of over 15% in size). Particulars: 1A2-DRE human hepatoma cells, luciferase, 24 h; activation: stronger effect = higher value. The procedure, abridged:
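Following a 24 hr incubation with test chemicals at 37 C and 5% CO2, 1A2-DRE human hepatoma cells received One-Glo reagent; after 30 min at room temperature, luciferase output reflected CYP1A2 induction via AhR.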

Assay [11] addresses Peroxisome proliferator-activated receptor alpha (Homo sapiens) (UniProt Q07869). Description: qHTS assay for small molecule agonists of the peroxisome proliferator-activated receptor alpha (PPARalpha) signaling pathway (AID 651778; active = well fitted curve in the direction sought with a large enough effect; an effect the other way counts as inactive or inconclusive; note: % of control where 0% means no effect). The note with it: PathHunter PPARalpha complementation, chemiluminescence, 6 h; stronger effect = higher value. An outline of the steps: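 Enzyme-fragment complementation assay in which ligand-bound PPARalpha translocates and forms an active enzyme that generates chemiluminescence. Cells were plated overnight, exposed to compound for 6 hr at 37 C, and then given detection reagent for 60 min at room temperature.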

The target in assay [12] is Nuclear receptor ROR-gamma (Homo sapiens) (UniProt P51449). Description: qHTS assay for small molecule antagonists of the retinoid-related orphan receptor gamma (ROR-gamma) signaling pathway (AID 651802; active = well fitted curve in the direction sought with a large enough effect; an effect the other way counts as inactive or inconclusive;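 note: luciferase reporter luminescence driven by ROR response element; % is set by controls: 0 for no effect and ±100 for the full control effect; nearly all actives have a fitted effect of over 60% in size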). The note with it: ROR-gamma antagonist cell reporter assay; series mostly up to 92.2 µM. An outline of the steps: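 Doxycycline-induced reporter activity in engineered CHO cells (TET-inducible ROR, RORE-LUC) was measured by luminescence after 16hr compound exposure at 37C.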
Nuclear receptor ROR-gamma (Homo sapiens), sequence (P51449 whole entry, looked up): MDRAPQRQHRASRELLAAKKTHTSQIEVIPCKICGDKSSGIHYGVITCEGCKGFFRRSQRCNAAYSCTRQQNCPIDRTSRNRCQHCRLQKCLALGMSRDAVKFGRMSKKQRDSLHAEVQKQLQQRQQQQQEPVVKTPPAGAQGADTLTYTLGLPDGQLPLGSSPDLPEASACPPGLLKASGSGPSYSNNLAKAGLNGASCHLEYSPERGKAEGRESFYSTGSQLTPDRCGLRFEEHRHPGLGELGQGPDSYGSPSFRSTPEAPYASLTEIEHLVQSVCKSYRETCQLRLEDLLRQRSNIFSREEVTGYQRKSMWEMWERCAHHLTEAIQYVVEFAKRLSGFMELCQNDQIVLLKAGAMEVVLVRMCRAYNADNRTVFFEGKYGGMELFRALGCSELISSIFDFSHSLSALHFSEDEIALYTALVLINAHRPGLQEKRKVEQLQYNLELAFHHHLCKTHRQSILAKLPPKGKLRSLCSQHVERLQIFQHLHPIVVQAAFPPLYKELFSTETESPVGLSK

Assay [13] can be described thus: qHTS assay for small molecule agonists of the antioxidant response element (ARE) signaling pathway measured by Nrf2-dependant transcriptional activity (AID 720636; active = well fitted curve in the direction sought with a large enough effect in the repeat runs; an effect the other way counts as inactive or inconclusive;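 note: HepG2 cells with an ARE-driven luciferase reporter; % of control where 0% means no effect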). Particulars: ARE-luc HepG2, Nrf2 luciferase reporter, 16 h; series mostly up to 92.4 µM. The procedure, abridged:
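ONE-Glo luminescence, read 30 min after reagent addition at room temperature, reflected ARE reporter activity in HepG2 cells that had been incubated with compound for 16 hr at 37 C in 1% dialyzed FBS.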

A short description of assay [14]: qHTS assay for small molecule antagonists of the retinoid-related orphan receptor gamma (ROR-gamma) signaling pathway - cell viability counter screen (AID 720652; active = well fitted curve in the direction sought with a large enough effect in the repeat runs; an effect the other way counts as inactive or inconclusive;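 note: compound exposure lasted 16 hr before ATP read; % is set by controls: 0 for no effect and ±100 for the full control effect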). The note with it: RORgamma reporter cell line viability counter screen; series mostly up to 92.2 µM. An outline of the steps:
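ATP-based viability readout in the ROR-gamma reporter CHO cells after 16 hr compound exposure under doxycycline induction.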

Assay [15] in a line: qHTS assay for small molecule agonists of the antioxidant response element (ARE) signaling pathway measured by Nrf2-dependant transcriptional activity - cell viability counter screen (AID 720653; active = well fitted curve in the direction sought with a large enough effect in the repeat runs; an effect the other way counts as inactive or inconclusive; note: % is set by controls: 0 for no effect and ±100 for the full control effect). Particulars: ARE-bla HepG2 viability, CellTiter-Glo ATP luminescence, 16 h; stronger effect = lower value. An outline of the steps:
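ARE-bla HepG2 cells treated with compounds for 16 h at 37C; this counter screen measures viability as intracellular ATP by CellTiter-Glo luminescence after 30 min at room temperature.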

Assay [16] is described as follows: qHTS assay for small molecule activators of the p53 signaling pathway (AID 651743; active = well fitted activation curve with a large enough effect in the signal ratio, not every such curve was filed as active; the % refers to the signal ratio; note: % of control where 0% means no effect). The note with it: HCT-116 p53RE-bla, beta-lactamase FRET ratio, 16 h; stronger effect = higher value. An outline of the steps:
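Reporter: beta-lactamase driven by p53 response elements, stably integrated in HCT-116 cells. Cells seeded at 4,000/well, 5 h preincubation, compound (DMSO) 16 h at 37 C; B/G FRET substrate 2 h RT; fluorescence intensity read.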

A short description of assay [17]: qHTS assay for small molecule activators of the nuclear factor-kappa B (NF-kB) signaling pathway (AID 651749; active = well fitted activation curve with a large enough effect in the signal ratio; the % refers to the signal ratio; note: % of control where 0% means no effect). Particulars: NF-kB-bla ME-180 cells, beta-lactamase FRET ratio, 16 h; stronger effect = higher value. An outline of the steps: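 NF-kB-bla ME-180 cells, 2,000/well; 23 nL compound or DMSO pinned; 16 hr, 37C/5% CO2; beta-lactamase FRET read-out.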
The nature of assay [18]: qHTS assay to identify small molecules that stimulate interleukin-8 (IL-8) secretion (AID 651758; active = well fitted activation curve with a large enough effect in the signal ratio; the % refers to the signal ratio; note: 0% is about no effect). The note with it: HTRF ratio (665/615); series mostly up to 92.2 µM. An outline of the steps: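 Compounds are added to THP-1 cells (2000 per well) and left 16 hrs at 37 C. A labeled anti-IL-8 antibody pair is then added, and IL-8 secretion is measured by time-resolved FRET after 1-3 hrs at room temperature.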

Assay [19] is described as follows: qHTS assay for small molecule agonists of the antioxidant response element (ARE) signaling pathway (AID 651741; active = well fitted activation curve with a large enough effect in the signal ratio; the % refers to the signal ratio; note: % of control where 0% means no effect). Particulars: HepG2 ARE-bla reporter, beta-lactamase FRET ratio, 16 h; series mostly up to 96 µM. The procedure, abridged: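 HepG2 ARE-bla reporter cells, 2,000/well; 5 h settle at 37 C/5% CO2; compound pin transfer (23 nL, DMSO); 16 h at 37 C; LiveBLAzer B/G FRET substrate, 2 h RT; fluorescence intensity read.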

Peroxisome proliferator-activated receptor alpha (Homo sapiens), sequence (Q07869 whole entry, looked up, the tested form may be a part): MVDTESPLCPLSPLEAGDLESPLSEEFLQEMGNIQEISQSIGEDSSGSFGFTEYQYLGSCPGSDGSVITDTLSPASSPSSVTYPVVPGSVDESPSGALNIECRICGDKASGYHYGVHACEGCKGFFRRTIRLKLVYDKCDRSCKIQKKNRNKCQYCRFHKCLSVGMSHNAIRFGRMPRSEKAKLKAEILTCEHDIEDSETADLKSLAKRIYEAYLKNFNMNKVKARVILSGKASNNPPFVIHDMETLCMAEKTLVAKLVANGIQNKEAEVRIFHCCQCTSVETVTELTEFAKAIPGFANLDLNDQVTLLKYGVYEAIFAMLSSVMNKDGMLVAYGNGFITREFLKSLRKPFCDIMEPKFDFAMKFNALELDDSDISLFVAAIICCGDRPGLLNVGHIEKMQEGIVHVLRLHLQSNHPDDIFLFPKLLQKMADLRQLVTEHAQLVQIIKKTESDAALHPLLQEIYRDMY
Tumor necrosis factor (Homo sapiens), sequence (P01375 whole entry, looked up): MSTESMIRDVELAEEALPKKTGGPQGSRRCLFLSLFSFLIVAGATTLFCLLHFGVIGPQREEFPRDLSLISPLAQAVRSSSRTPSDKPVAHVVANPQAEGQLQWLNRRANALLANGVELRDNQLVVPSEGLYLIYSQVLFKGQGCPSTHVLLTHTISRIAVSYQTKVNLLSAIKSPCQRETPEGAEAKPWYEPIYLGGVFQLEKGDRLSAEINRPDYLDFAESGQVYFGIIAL

Consider `CC(C)(C)c1ccc(OCC2CO2)cc1` (configuration not stated), for which the max response in assay [1] is -13.4%; in [4], -2.99%; in assay [5], 11.5% (inactive); in assay [11] it was -5.01% (inactive); in [15] it was 4.81% (inactive). The compound was classed as inactive in assay [2], in assay [3] and in assay [13]. For the same compound, the activity change % (negative = inhibition) in [6] is 5.82% (inactive). Further, the Potency entry in assay [7], in [8], in [9], in assay [12] and in [14] was “inactive” throughout. Also, the activation in [10] is 8.83% (inactive).
Regarding `O=C(O)/C=C/C(=O)O`, the max response in assay [1] was -9.62%; in [4], -3.98%; in assay [5], 8.67% (inactive); in assay [11] it was -1.33% (inactive); in [15], 17.2% (inactive). The result in assay [2], in assay [3] and in [13] was inactive. For the same compound, the activity change % (negative = inhibition) in [6] is 3% (inactive). Besides, the activation in assay [16] was -2.03% (inactive); in assay [17], -1.19% (inactive). Besides, the Potency result in assay [7], in assay [8], in assay [9], in [18] and in assay [12] was “inactive” throughout.
As to `C[C@@H]1O[C@@H](O[C@@H]2[C@@H](O)[C@H](OCCc3ccc(O)c(O)c3)O[C@H](CO[C@@H]3O[C@H](CO)[C@@H](O)[C@H](O)[C@H]3O)[C@H]2OC(=O)/C=C/c2ccc(O)c(O)c2)[C@H](O)[C@H](O)[C@H]1O`, the max response in assay [1] was 0.999%; in assay [4], -0.609%; in assay [5] it was -6.94% (inactive); in assay [11], 0.275% (inactive); in assay [15], -6.98% (inactive). Further, the outcome in [2], in assay [3] and in assay [13] was inactive. In addition, the activity change % (negative = inhibition) in assay [6] was 4.68% (inactive). Further, the Potency entry in assay [19], in [7], in assay [8] and in assay [12] was “inactive” throughout. Besides, the activation in assay [16] was -0.671% (inactive); in assay [17], -0.414% (inactive).
On to `C(=C/c1ccccc1)/c1ccccc1`, for which the max response is -10% in assay [1]; -6.97% in assay [4]; -3.93% (inactive) in assay [5]; 5.49% (inactive) in assay [11]; 5.32% (inactive) in assay [15]. The call in assay [2], in assay [3] and in assay [13] was inactive. In addition, in assay [6], the activity change % (negative = inhibition) was -6.07% (inactive). Moreover, the activation in [17] is -0.123% (inactive); in [10], 1.55% (inactive). For the same compound, the Potency entry in [7], in assay [8], in assay [9], in assay [12] and in assay [14] was “inactive” throughout.
